According to PubChem BioAssay (NCI):
About 83,000 compounds went through this panel and 20% of them were active in at least one assay; those are over-represented in the sample as a whole.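 Activity criterion: percent growth below 10, measured after cells in 96-well plates were exposed to a single compound concentration for 48 hours.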 Unmarked numbers belong to inactive results. Activity calls are given as the source filed them.

Experiments:
Assay in all cases: NCI-60 one-dose screen, 48 h (100 = growth as untreated, 0 = no growth, -100 = all killed)
Conditions in all cases: 10 µM unless noted
NCI-H23 lung = system: NCI-H23 lung
NCI-H226 lung = system: NCI-H226 lung
NCI-H322M lung = system: NCI-H322M lung
HOP-62 NSCLC = system: HOP-62 NSCLC
NCI-H460 lung = system: NCI-H460 lung
NCI-H522 lung = system: NCI-H522 lung
A549/ATCC NSCLC = system: A549/ATCC NSCLC
786-0 renal = system: 786-0 renal
COLO 205 colon = system: COLO 205 colon
DU-145 prostate = system: DU-145 prostate
K-562 leukemia = system: K-562 leukemia
MALME-3M melanoma = system: MALME-3M melanoma
MDA-MB-231 breast = system: MDA-MB-231 breast
RXF 393 renal = system: RXF 393 renal
SF-268 CNS = system: SF-268 CNS
SF-295 CNS = system: SF-295 CNS
SF-539 CNS = system: SF-539 CNS
UACC-257 melanoma = system: UACC-257 melanoma
M14 melanoma = system: M14 melanoma

Row | Compound | growth (NCI-H23 lung) | growth (NCI-H226 lung) | growth (NCI-H322M lung) | growth (HOP-62 NSCLC) | growth (NCI-H460 lung) | growth (NCI-H522 lung) | growth (A549/ATCC NSCLC) | growth (786-0 renal) | growth (COLO 205 colon) | growth (DU-145 prostate) | growth (K-562 leukemia) | growth (MALME-3M melanoma) | growth (MDA-MB-231 breast) | growth (RXF 393 renal) | growth (SF-268 CNS) | growth (SF-295 CNS) | growth (SF-539 CNS) | growth (UACC-257 melanoma) | growth (M14 melanoma)
1 | CC(=O)N1N=C(c2cccc(-n3cccc3)c2)CC1c1cccc(F)c1 (stereo not drawn) | 82.1% | 94.5% | 90.3% | 109% | 107% | 94.8% | 95.2% | 102% | 104% | 114% | 99.9% | 88.3% | 94.8% | 86.1% | 113% | 107% | 101% | 104% | 97.6%
2 | COC(=O)c1[nH]nc2c1C1(C(=O)N(C)c3ccccc31)C(C#N)=C(N)O2 (stereo not drawn) | 93.4% | 99.2% | 94.1% | 118% | 106% | 99.5% | 101% | 102% | 110% | 102% | 113% | 103% | 107% | 114% | 97.3% | 118% | 96.5% | 103% | 104%
3 | CNC(=O)c1cc(Oc2ccc3nc(NC(=O)c4ccc(N5CCOCC5)c(C(F)(F)F)c4)sc3c2)ccn1 | 78.9% | 91.5% | 91.7% | 90.5% | 68.8% | 77.9% | 80.5% | 47.1% | 102% | 98.2% | 71.9% | 94.2% | 84.9% | -31.3% (active) | 92.8% | 26.5% | 68.3% | 96.2% | 85.9%
4 | COc1ccc(/C=C/C(=O)c2cc(S(N)(=O)=O)c(OC)cc2OC)cc1 | 74.7% | 100% | 77.2% | 83% | 69.8% | 78% | 84.3% | 88.1% | 92.6% | 17.3% | 26.1% | 98% | 64.6% | 40.1% | 80.7% | 93.2% | 76.4% | 87.9% | 84.3%
5 | CCNC(=O)N1CCc2cc(OC)c(OCCc3ccc(OC)nc3)cc2C1c1ccc(OC)cc1C (stereo not drawn) | 44.8% | 38.5% | 55.6% | 31% | 3.64% (active) | 19.4% | 30.4% | 22.9% | 29.3% | 40.6% | 20% | 49.5% | 52.8% | 24.7% | 32.9% | 18.2% | 22.6% | 47% | 29.7%
6 | Cc1ccc2c(c1)C(=O)/C(=C/c1cccc(F)c1)S2 | 101% | 88.5% | 98.2% | 109% | 105% | 93.2% | 107% | 103% | 112% | 111% | 90.7% | 97.9% | 99.8% | 96.6% | 101% | 105% | 100% | 103% | 109%
7 | CN1CCC(n2cc(Nc3ncc4c(=O)n(-c5c(Cl)cccc5Cl)cc(Br)c4n3)cn2)CC1 | 8.53% (active) | 33.9% | 41.9% | 28% | 1.23% (active) | -8.22% (active) | 36.2% | 20.5% | 22.5% | 23.1% | 6.48% (active) | 69.5% | 22% | -58.3% (active) | 39.7% | 42.4% | 5.25% (active) | 82.1% | 35%
8 | NS(=O)(=O)c1ccc(Nc2nc(SCC(=O)c3ccc(Cl)cc3)nc3c2CCCC3)cc1 | 53.9% | 56.6% | 87% | 70% | 21% | 67.7% | 38.9% | 84.7% | 46% | 41.1% | 27.9% | 66.6% | 49.6% | 35.6% | 62.2% | 50.3% | 62.3% | 62.3% | 59.6%
9 | Cc1ccc(C2=Nn3c(nnc3-c3ccccc3)SC2)cc1 | 36.6% | 61.2% | 60.8% | 27.5% | 11.1% | -2.45% (active) | 44.6% | 46.8% | 3.27% (active) | 22.2% | 15.7% | 59.5% | 51.4% | -6.84% (active) | 49.5% | 10.4% | 11.2% | 55.5% | 12.2%
10 | CC(=O)N(C)C1CCc2c(sc(NC(=O)c3ccc(C(C)(C)C)cc3)c2C(N)=O)C1 (stereo not drawn) | 85.3% | 47.3% | 78.7% | 34.7% | 10.8% | 70.4% | 39.8% | 90.9% | 103% | 58.9% | 62.3% |  | 75.5% | 96.2% | 99% | 43.8% | 79.7% | 86.9% | 
11 | NC(N)=Nc1ccc(Oc2cccc(Nc3cccc(C(F)(F)F)c3)c2)cn1 | -2.6% (active) | 20.1% | 14.7% | 3.3% (active) | -76.8% (active) | -34.6% (active) | 35.8% | 33.7% | -47.3% (active) | -10.7% (active) | -47.3% (active) |  | 12% | 2.79% (active) | 49.3% | -86.1% (active) | 70.8% | 25.8% | 
12 | NS(=O)(=O)c1ccc(Nc2cc(-c3ccccc3)nc(SCC(=O)c3ccccc3)n2)cc1 | 92.5% | 92.8% | 90.4% | 106% | 103% | 98.6% | 98.8% | 96.9% | 116% | 103% | 98.1% | 93% | 92.9% | 94.9% | 97.1% | 99.6% | 101% | 99% | 98.4%
13 | CCC(NC(c1cc2cccc3ccc4cccc1c4c32)c1nnnn1C(C)(C)C)C1CCCCC1 (stereo not drawn) | 46.6% | 75% | 79.3% | 69.7% | 31.2% | 60.1% | 69.7% | 67.3% | 78.6% | 69.7% | 35.2% | 83.5% | 55.9% | 69.8% | 74.6% | 63.5% | 63.2% | 38.6% | 80.5%
14 | COCCNc1ccc2ncc(C#Cc3cncc(C(=O)Nc4ccc(CN5CCN(C)CC5)c(C(F)(F)F)c4)c3)n2n1 | -49.6% (active) | -45.9% (active) | -23% (active) | -48.3% (active) | -82.5% (active) | -76.3% (active) | 3.12% (active) | -64.1% (active) | -83.1% (active) | -32.4% (active) | 1.22% (active) | -69.7% (active) | -15% (active) | -84.3% (active) | -55% (active) | -13.9% (active) | -77% (active) | -46.4% (active) | -86.2% (active)
15 | COc1ccccc1-n1cc(C#N)c(N)c1C(=O)c1ccc(Br)cc1 | 87.8% | 94.4% | 96.7% | 63.5% | 79.7% | 48.7% | 78.6% | 91.9% | 76.5% | 97.3% | 20.1% |  | 79.8% | 85.8% | 89% | 45.5% | 82.7% | 72.5% | 
16 | O=C(Cn1c(-c2ccccc2)nc2cc(Cl)c(Cl)cc21)N=Nc1c(O)[nH]c2ccc(Cl)cc12 | 68.7% | 37.3% | 94.6% | 86.5% | 65.8% | 72.1% | 73.8% | 96.2% | 66.6% | 75.7% | 63.2% | 81.6% | 85% | -5.08% (active) | 104% | 77.7% | 79.4% | 84.4% | 60.7%
